# Data: PubChem BioAssay AID651599 (National Center for Advancing Translational Sciences (NCATS), 2012)
# Inconclusive results are not listed. A call without a number means that no potency is given here. Active and inactive are the calls of the source. Calls come from the whole dose curve; as a rule, active = well fitted inhibition curve with a large enough effect; inconclusive = small, poorly fitted or top-dose-only effect; inactive = no such curve, though single readings can be large or run the other way.
# Target: Tumor susceptibility gene 101 protein (Homo sapiens) (UniProt Q99816)
# Sequence (Q99816 whole entry, looked up): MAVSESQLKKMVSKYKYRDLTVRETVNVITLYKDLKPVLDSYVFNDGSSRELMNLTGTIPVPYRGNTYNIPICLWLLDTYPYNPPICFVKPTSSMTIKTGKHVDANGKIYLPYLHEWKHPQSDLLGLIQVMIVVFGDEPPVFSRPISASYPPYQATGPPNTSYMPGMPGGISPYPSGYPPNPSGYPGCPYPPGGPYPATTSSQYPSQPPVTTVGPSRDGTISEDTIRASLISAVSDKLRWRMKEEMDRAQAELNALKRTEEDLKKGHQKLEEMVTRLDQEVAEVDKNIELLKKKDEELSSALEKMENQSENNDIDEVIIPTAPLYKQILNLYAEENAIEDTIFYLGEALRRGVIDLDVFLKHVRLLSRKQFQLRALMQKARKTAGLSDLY
# Assay: qHTS Assay for Iinhibitors of HIV-1 Budding by Blocking the Interaction of PTAP/TSG101: Hit Validation in TR assay
# Summary of the method: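 Fluorescence polarization: Tsg101 binding domain (10 uM final) with Texas Red-labelled PTAP peptide (50 nM final) in HEPES pH 7.5, 0.15 M NaCl, Tween 20, EDTA, TCEP; 20 min binding at room temperature after compound addition.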
# Potency is the fitted concentration of half-maximal effect.
row,SMILES,Potency
1,COc1ccc2nc3ccccc3nc2c1NC(=O)c1ccc(Cl)cc1Cl,inactive
2,N#Cc1c(C#N)c(O)c2ccccc2c1O,inactive
3,CC(=O)Nc1ccc(Nc2c3c4c(cccc4n(C)c2=O)C(=O)c2ccccc2-3)cc1,inactive
4,Cc1ccc(CNC(=O)C2CCCN(S(=O)(=O)c3c(C)[nH]c(=O)[nH]c3=O)C2)cc1 (centres undefined),inactive
5,CCN(CC)c1ccc2cc(S(=O)(=O)c3ccc(C)cc3)c(=O)oc2c1,inactive
6,CCCN1CCCc2cc(CN)ccc21,inactive
7,O=c1oc2cc(O)ccc2cc1-c1nc2c(s1)CCc1ccccc1-2,inactive
8,CCN(CC)c1nc2ccccc2nc1C(C#N)C(=O)NCCc1ccccc1 (centres undefined),inactive
9,COc1cccc2c1C(=O)c1c(O)c3c(c(O)c1C2=O)C[C@@](O)(C(=O)CO)C[C@@H]3OC1CC(N)C(O)C(C)O1 (some centres undefined),inactive
10,Cc1ccc(N2C(=O)c3cccc4c(N5CCN(C)CC5)ccc(c34)C2=O)c2cccnc12,inactive
11,O=C(CC1CC2CCC1C2)NCc1cccs1 (centres undefined),inactive
12,N#CC(C(=O)NC1CC1)c1nc2ccccc2nc1N1CCCC1 (centres undefined),inactive
13,CCCn1c(=N)c(S(=O)(=O)c2ccccc2)cc2c(=O)n3cccc(C)c3nc21,inactive
14,COC(CNC(=O)c1ccc2c3c(onc13)-c1ccccc1C2=O)OC,inactive
15,Cc1ccc2c(c1)c1nc3ccccc3nc1n2C,inactive
16,CCc1cccc(CC)c1NC(=O)CSc1nnc(C2CC2)n1C,inactive
17,O=C1/C(=C\c2ccc(-c3ccccc3Cl)o2)SC(=S)N1CC1CCCO1 (centres undefined),inactive
18,CC1CC=C2C(C#N)=C(N)C(C#N)(C#N)C(c3cccs3)C2C1 (centres undefined),inactive
19,Oc1ccc2ccccc2c1N=Nc1nccs1,inactive
20,COc1cccc2c1C(=O)c1c(O)c3c(c(O)c1C2=O)C[C@@](O)(C(C)=O)C[C@@H]3O[C@H]1C[C@H](N)[C@H](O)[C@H](C)O1,20.6 µM (active)

row,SMILES,Potency
1,CCN(CC)c1ccc2cc(-c3nc(-c4ccc(OC)cc4)cs3)c(=O)oc2c1,inactive
2,O=c1[nH]c(-[n+]2ccccc2)c(/C=N/NC([S-])=Nc2ccccc2)s1,inactive
3,CCOC(=O)/C(C#N)=C\c1ccc(N2CCN(C/C=C/c3ccccc3)CC2)cc1,inactive
4,C/C(O)=c1/ccc2cccc3nc(C)nc1c23,inactive
5,CCC/C(C#Cc1ccc(N(C)C)cc1)=C1/c2ccccc2C(=O)N1c1ccccc1,inactive
6,O=C(NC1CC1)c1cccc2c1C(=O)c1ccc(N3CCC(Cc4ccccc4)CC3)cc1S2(=O)=O,inactive
7,COc1cccc(NC(=O)/C(C#N)=C/c2ccc(-c3ccc(C)cc3)o2)c1,inactive
8,CCCCCCCCOc1ccc(C2OC34CCCCC3C(C#N)(C#N)C2(C#N)C(=N)O4)cc1 (centres undefined),inactive
9,CCOc1ccc2nc3cc(NCc4ccc(OC)cc4)ccc3c(N)c2c1,inactive
10,O=C1CCN2C=Nc3cccc4ccc1c2c34,inactive
11,CCOc1ccc(-c2nn(-c3ccccc3)cc2/C=C2\SC(=S)N(C3CCS(=O)(=O)C3)C2=O)cc1 (centres undefined),inactive
12,CN1CCc2c(sc3c2C(=O)NC(c2ccco2)N3)C1 (centres undefined),inactive
13,Cc1cccc(CCNC(=O)c2sc3nc4n(c(=O)c3c2C)CCCC4)c1,inactive
14,O=C(NCc1ccco1)c1cccc2c1C(=O)c1ccc(N3CCC(Cc4ccccc4)CC3)cc1S2(=O)=O,inactive
15,CCCCCn1nc(-c2ccccc2)c2nc3ccccc3nc21,inactive
16,CCN(CC)S(=O)(=O)c1ccc(C(=O)OCCN2C(=O)c3cccc4c(N5CCOCC5)ccc(c34)C2=O)cc1,inactive
17,Cn1nc([N+](=O)[O-])c(C(C#N)c2nc3ccccc3n2C)c(Cl)c1=O (centres undefined),inactive
18,COc1ccc2ccccc2c1C(O)c1nccn1C (centres undefined),inactive
19,O=C1/C(=C/c2cccc(F)c2)Oc2cc(O)ccc21,inactive
